# Measurements taken from PubChem BioAssay (EPA / NIEHS).
# Values joined by “and” are separate entries in the source; they are usually repeats but may differ in a detail not shown here. Equal values may be shown once. Inconclusive results are not listed. Some structures have more than one record in an assay (separate samples or runs), and their calls can disagree. Active and inactive are the calls of the source. The calls were made as follows: active = hit-call score of the fitted dose curve at least 0.9, where 1 is the maximum; inconclusive = response in the unintended direction; inactive = score below 0.9.
# Key:
# [1] = target: rat Gamma-Aminobutyric Acid Type A Receptor BDZ, alpha 6 site (GABARa6), Gabra6 (gene 29708) (UniProt P30191); test: NVS_LGIC_rGABARa6: NovaScreen (NVS) Ligand-Gated Ion Channel Assay for rat Gamma-Aminobutyric Acid Type A Receptor BDZ, alpha 6 site (GABARa6) (AID 2283339)
# Chain of rat Gamma-Aminobutyric Acid Type A Receptor BDZ, alpha 6 site (GABARa6), Gabra6 (gene 29708) (P30191 whole entry, looked up): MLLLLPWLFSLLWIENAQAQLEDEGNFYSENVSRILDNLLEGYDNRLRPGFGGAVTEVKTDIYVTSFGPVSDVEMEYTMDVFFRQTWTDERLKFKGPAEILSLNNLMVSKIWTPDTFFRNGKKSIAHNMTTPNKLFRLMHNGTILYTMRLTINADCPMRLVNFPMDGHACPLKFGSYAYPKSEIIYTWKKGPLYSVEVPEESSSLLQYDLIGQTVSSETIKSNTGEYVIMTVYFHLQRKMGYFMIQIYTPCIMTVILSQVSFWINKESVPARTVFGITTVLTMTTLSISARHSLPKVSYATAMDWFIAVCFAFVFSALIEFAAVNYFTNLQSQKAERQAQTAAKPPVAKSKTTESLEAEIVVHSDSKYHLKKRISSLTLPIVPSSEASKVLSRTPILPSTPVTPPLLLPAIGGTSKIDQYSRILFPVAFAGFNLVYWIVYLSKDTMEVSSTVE
# How it was run: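 Actives from a 25 uM duplicate screen were retested in concentration series (max 50 uM). Specific radioligand displacement from rat cerebellar membranes was counted by filter-based scintillation at 1 h; DMSO served as baseline.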
# [2] = target: human Constitutive Androstane Receptor (CAR), NR1I3 (gene 9970) (UniProt Q14994); test: NVS_NR_hCAR_Antagonist: NovaScreen (NVS) Nuclear Receptor Binding Assay for human Constitutive Androstane Receptor Antagonism (CAR) (AID 2283344)
# Chain of human Constitutive Androstane Receptor (CAR), NR1I3 (gene 9970) (Q14994 whole entry, looked up): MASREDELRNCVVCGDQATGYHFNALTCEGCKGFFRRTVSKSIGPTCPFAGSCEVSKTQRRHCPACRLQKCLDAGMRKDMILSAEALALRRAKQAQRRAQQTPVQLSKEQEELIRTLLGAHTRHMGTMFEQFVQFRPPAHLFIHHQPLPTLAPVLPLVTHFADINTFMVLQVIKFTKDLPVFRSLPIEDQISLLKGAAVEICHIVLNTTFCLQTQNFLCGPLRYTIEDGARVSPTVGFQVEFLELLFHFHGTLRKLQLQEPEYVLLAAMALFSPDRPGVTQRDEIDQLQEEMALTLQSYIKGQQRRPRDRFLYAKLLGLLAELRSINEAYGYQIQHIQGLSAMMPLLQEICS
# How it was run: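 Single 25 uM duplicate primary screen, with concentration-series follow-up on actives. Cell-free binding format run in antagonist mode, TR-FRET signal taken 1 h post-dose; activity is signal loss relative to DMSO.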
# [3] = target: Bile acid receptor (Homo sapiens) (UniProt Q96RI1); test: NVS_NR_hFXR_Agonist: NovaScreen (NVS) Nuclear Receptor Binding Assay for human Farnesoid X Receptor Agonism (FXR) (AID 2283347)
# Chain of Bile acid receptor (Homo sapiens) (Q96RI1 whole entry, looked up): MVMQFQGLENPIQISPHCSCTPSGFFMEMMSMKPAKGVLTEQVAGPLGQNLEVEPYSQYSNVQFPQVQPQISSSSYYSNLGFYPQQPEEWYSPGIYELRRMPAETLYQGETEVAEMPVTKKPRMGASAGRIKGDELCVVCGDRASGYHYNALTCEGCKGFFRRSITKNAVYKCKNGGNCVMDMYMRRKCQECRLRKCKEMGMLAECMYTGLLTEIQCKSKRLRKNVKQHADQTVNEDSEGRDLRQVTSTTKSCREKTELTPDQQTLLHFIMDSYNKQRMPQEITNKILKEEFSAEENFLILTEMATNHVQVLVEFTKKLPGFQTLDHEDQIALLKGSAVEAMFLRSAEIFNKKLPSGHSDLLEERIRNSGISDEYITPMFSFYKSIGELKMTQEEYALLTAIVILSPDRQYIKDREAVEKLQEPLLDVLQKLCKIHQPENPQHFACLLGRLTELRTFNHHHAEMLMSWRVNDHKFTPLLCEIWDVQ
# How it was run: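 Agonist-mode FXR assay read by time-resolved FRET 1 h after compound addition, using isolated human receptor protein without cells. Duplicate 25 uM single-point primary screen, concentration series for confirmed actives; DMSO as baseline.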
# [4] = target: Estrogen receptor (Homo sapiens) (UniProt P03372); test: NVS_NR_hER: NovaScreen (NVS) Nuclear Receptor Binding Assay for human Estrogen Receptor (ER) (AID 2283348)
# Chain of Estrogen receptor (Homo sapiens) (P03372 whole entry, looked up, the tested form may be a part): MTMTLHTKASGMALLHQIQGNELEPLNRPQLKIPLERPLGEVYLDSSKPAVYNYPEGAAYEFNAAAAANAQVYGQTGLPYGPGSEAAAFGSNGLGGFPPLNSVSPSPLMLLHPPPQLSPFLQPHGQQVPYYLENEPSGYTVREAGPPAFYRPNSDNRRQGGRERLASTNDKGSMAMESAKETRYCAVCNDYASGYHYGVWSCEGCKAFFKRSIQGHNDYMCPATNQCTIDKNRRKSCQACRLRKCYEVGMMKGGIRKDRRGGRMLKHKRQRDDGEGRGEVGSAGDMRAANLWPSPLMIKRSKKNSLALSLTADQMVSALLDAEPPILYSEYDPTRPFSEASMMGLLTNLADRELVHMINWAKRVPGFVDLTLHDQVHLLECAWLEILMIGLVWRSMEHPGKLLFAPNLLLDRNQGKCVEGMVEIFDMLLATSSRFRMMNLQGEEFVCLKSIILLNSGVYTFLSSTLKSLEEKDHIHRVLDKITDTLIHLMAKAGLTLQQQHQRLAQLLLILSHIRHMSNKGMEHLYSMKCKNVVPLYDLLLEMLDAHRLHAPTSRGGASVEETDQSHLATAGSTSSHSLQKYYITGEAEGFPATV
# How it was run: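 Cell-free MCF7-derived ER preparation, specific radioligand displaced by test compound, read by scintillation counting 18 h post-dosing. Duplicate single-point 25 uM screen, then concentration-response confirmation; DMSO baseline.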
# [5] = target: Estrogen receptor (Homo sapiens) (UniProt P03372); test: OT_ER_ERaERa_1440: Odyssey Thera (OT) 24-hour HEK293T Protein-Complementation Assay for Estrogen Receptor-alpha/-alpha Homodimer (AID 2283349);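 also: hits raise fluorescence above DMSO for agonists and antagonists alike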
# How it was run: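 HEK293T, stable ERα LBD (aa 310-547) homodimer PCA; 24 h compound exposure; mean fluorescence intensity (nuclear for agonists, nuclear plus cytoplasmic for antagonists) vs vehicle; positive fitting direction, DMSO baseline.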
# [6] = target: Estrogen receptor (Homo sapiens) (UniProt P03372); test: OT_ER_ERaERa_0480: Odyssey Thera (OT) 8-hour HEK293T Protein-Complementation Assay for Estrogen Receptor-alpha/-alpha Homodimer (AID 2283351);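 also: rise in fluorescence from reassembled reporter fragments on ERα LBD homodimer in nucleus or whole cell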
# How it was run: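 Cells were treated for 8 hours, then imaged on a laser scanning plate cytometer. Complementation of reporter fragments fused to the human ERα ligand-binding domain (residues 310-547) in HEK293T gave fluorescence, and gain of signal over vehicle was fitted.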
# [7] = target: rat Peripheral-type Benzodiazepine Receptor (PBR), Tspo (gene 24230) (UniProt P16257); test: NVS_MP_rPBR: NovaScreen (NVS) Membrane Protein Assay for rat Peripheral-type Benzodiazepine Receptor (PBR) (AID 2283335)
# Chain of rat Peripheral-type Benzodiazepine Receptor (PBR), Tspo (gene 24230) (P16257 whole entry, looked up): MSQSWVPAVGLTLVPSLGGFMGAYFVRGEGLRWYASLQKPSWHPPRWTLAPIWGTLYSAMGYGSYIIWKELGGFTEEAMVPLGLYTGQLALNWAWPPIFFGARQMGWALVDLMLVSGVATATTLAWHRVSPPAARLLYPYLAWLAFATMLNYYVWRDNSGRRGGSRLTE
# How it was run: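 Competitive displacement of specific radioligand from rat kidney membrane PBR, read by filtration and scintillation after 1 h. Compounds first tested at 25 uM in duplicate, then in concentration series; signal loss relative to DMSO.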
# [8] = target: Androgen Receptor/SRC-1 Co-activator, AR (gene 367) (UniProt P10275); test: OT_AR_ARSRC1_0960: Odyssey Thera (OT) 16-hour HEK293T Protein-Complementation Assay for Androgen Receptor/SRC-1 Co-activator (AID 2283353);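 also: actives raise the signal above DMSO so potency reflects increased AR and SRC-1 complex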
# Chain of Androgen Receptor/SRC-1 Co-activator, AR (gene 367) (P10275 whole entry, looked up, the tested form may be a part): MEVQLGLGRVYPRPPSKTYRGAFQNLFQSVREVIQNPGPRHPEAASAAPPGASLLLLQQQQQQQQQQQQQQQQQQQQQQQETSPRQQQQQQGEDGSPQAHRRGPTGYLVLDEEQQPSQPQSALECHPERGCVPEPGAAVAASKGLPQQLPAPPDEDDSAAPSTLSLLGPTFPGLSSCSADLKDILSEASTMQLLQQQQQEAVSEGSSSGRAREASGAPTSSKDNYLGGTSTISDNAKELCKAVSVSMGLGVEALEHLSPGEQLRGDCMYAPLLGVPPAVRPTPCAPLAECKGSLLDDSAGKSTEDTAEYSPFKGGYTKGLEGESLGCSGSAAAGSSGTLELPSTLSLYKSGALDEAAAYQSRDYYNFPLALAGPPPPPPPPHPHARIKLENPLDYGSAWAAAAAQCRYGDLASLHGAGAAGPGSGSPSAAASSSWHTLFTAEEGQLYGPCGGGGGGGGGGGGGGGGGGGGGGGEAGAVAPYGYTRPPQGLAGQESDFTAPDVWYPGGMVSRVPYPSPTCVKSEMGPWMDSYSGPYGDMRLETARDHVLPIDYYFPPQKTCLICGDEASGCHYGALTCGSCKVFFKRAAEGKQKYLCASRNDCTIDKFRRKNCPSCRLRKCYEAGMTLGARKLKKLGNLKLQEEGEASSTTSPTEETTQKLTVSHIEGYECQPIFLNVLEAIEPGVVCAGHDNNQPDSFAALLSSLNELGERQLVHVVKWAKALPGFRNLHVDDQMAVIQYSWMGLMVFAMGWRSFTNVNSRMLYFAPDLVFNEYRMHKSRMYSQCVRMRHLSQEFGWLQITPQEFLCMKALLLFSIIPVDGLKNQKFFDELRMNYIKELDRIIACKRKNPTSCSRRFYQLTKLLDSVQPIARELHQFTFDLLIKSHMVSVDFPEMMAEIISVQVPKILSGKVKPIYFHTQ
# How it was run: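 Stable HEK293T line carries AR and SRC-1 each linked to a Venus fragment; chemicals are applied for 16 h, cells imaged at two wavelengths, and the 488 nm nucleus/cytoplasm ratio is taken as the signal, rising relative to DMSO.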
# [9] = target: Androgen Receptor/SRC-1 Co-activator, AR (gene 367) (UniProt P10275); test: OT_AR_ARSRC1_0480: Odyssey Thera (OT) 8-hour HEK293T Protein-Complementation Assay for Androgen Receptor/SRC-1 Co-activator (AID 2283354);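 also: hits raise the complementation signal above DMSO so AC50 marks enhancers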
# How it was run: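 Reconstituted split-Venus YFP signal from AR–SRC-1 interaction, read by imaging 8 h post-dose in stable HEK293T lines. The 488 nm nucleus-to-cytoplasm ratio (≥400 cells/image) was fitted upward against DMSO.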
# [10] = target: Estrogen receptor (Homo sapiens) + Estrogen receptor beta (Homo sapiens) (UniProt P03372+Q92731); test: OT_ER_ERaERb_0480: Odyssey Thera (OT) 8-hour HEK293T Protein-Complementation Assay for Estrogen Receptor-alpha/-beta Heterodimer (AID 2283352)
# Chain of Estrogen receptor (Homo sapiens) + Estrogen receptor beta (Homo sapiens) (P03372 whole entry, looked up, the tested form may be a part): as the sequence (P03372 whole entry, looked up, the tested form may be a part) above
# Chain of Estrogen receptor (Homo sapiens) + Estrogen receptor beta (Homo sapiens) (Q92731 whole entry, looked up, the tested form may be a part): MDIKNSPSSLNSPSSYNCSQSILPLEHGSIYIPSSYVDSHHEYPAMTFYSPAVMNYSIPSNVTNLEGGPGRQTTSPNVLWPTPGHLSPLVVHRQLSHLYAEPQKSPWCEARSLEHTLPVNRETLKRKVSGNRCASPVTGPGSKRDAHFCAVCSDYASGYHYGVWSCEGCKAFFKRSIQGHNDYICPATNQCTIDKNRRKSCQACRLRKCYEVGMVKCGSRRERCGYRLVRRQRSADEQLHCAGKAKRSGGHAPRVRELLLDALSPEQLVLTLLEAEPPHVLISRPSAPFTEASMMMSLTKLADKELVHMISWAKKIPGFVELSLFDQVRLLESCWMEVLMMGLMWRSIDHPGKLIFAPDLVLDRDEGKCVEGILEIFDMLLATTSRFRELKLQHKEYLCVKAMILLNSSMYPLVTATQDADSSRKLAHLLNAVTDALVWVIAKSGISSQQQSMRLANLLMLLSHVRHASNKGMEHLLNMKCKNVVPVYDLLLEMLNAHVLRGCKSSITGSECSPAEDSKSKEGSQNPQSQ
# How it was run: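 HEK293T cells expressing ER-alpha/ER-beta LBD fusions to complementary reporter fragments were dosed with compound for 8 hours. Heterodimer formation was read as increased nuclear (agonist) or nuclear plus cytoplasmic (antagonist) mean fluorescence intensity versus DMSO vehicle.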
# [11] = target: chimpanzee Androgen Receptor (AR), AR (gene 747460) (UniProt O97775); test: NVS_NR_cAR: NovaScreen (NVS) Nuclear Receptor Binding Assay for chimpanzee Androgen Receptor (AR) (AID 2283346);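 also: radioligand displacement from AR measured by scintillation counting in a cell-free assay; a loss of bound radioligand signal versus DMSO counts as binding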
# Chain of chimpanzee Androgen Receptor (AR), AR (gene 747460) (O97775 whole entry, looked up): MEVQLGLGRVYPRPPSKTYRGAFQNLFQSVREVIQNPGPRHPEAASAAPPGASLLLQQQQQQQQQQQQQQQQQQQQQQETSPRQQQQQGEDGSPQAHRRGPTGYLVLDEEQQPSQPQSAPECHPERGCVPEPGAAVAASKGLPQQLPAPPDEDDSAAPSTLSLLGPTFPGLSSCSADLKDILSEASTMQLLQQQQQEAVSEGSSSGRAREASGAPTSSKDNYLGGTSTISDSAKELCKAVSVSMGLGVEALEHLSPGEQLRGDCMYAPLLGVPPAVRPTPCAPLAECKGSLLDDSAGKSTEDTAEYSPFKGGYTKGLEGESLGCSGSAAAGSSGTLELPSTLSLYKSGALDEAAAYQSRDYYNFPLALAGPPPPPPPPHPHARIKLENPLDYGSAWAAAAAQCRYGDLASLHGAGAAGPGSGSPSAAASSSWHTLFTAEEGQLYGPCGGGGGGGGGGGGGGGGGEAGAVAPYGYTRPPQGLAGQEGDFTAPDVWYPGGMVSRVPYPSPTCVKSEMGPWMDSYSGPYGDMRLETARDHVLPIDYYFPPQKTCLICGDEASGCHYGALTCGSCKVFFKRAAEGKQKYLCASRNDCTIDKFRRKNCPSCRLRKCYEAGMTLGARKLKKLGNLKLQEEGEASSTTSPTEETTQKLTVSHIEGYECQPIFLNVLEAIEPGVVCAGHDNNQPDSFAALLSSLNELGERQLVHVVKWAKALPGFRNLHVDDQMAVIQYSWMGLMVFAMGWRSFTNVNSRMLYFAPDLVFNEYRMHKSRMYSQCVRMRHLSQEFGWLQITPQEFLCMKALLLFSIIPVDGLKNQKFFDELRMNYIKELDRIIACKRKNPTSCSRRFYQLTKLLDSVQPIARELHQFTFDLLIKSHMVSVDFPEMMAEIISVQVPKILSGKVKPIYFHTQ
# How it was run: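 Cell-free competition binding with insect-cell (Sf9/Sf21) extracted chimpanzee AR; scintillation signal from lysate at 72 h. Screened in duplicate at 25 uM, then concentration-response for actives; fitting relative to DMSO.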
# [12] = target: Bile acid receptor (Homo sapiens) (UniProt Q96RI1); test: NVS_NR_hFXR_Antagonist: NovaScreen (NVS) Nuclear Receptor Binding Assay for human Farnesoid X Receptor Antagonism (FXR) (AID 2283350)
# How it was run: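 Antagonist-format time-resolved FRET binding assay with extracted human receptor protein, read 1 hour after compound addition. Compounds first screened at 25 uM in duplicate, then actives tested in concentration series, with loss of signal relative to DMSO.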
smiles,measurement,setting,value
O=S(=O)(O)C(F)(F)C(F)(F)C(F)(F)C(F)(F)C(F)(F)C(F)(F)F,outcome,[1],inactive
same,outcome,[2],inactive
same,outcome,[3],inactive
same,outcome,[4],inactive
same,outcome,[5],inactive
same,outcome,[6],inactive
Cc1ccccc1CO[C@@H]1C[C@@]2(C(C)C)CC[C@]1(C)O2,outcome,[7],inactive
same,AC50,[8],79.7 µM (active)
same,outcome,[9],inactive
Cc1cccc(C)c1N,outcome,[5],inactive
same,outcome,[6],inactive
same,outcome,[10],inactive
Cc1cc(O)ccc1Cl,AC50,[4],16.1 µM (active)
same,outcome,[5],inactive
same,outcome,[6],inactive
same,AC50,[10],50 µM (active)
O=C(NC(=O)c1c(F)cccc1F)Nc1cc(Cl)c(OC(F)(F)C(F)F)c(Cl)c1,outcome,[5],inactive
same,outcome,[6],inactive
same,outcome,[10],inactive
same,outcome,[8],inactive
same,outcome,[9],inactive
CN(C)CCO,outcome,[5],inactive
same,outcome,[6],inactive
same,outcome,[10],inactive
C=CC(N)=O,outcome,[5],inactive
same,outcome,[6],inactive
CCOP(=S)(OCC)SCSC(C)(C)C,outcome,[5],inactive
same,outcome,[6],inactive
CC(C)C(=O)OCC(C)(C)C(OC(=O)C(C)C)C(C)C (stereo not drawn),outcome,[5],inactive
same,outcome,[10],inactive
Oc1c(Cl)c(Cl)c(Cl)c(Cl)c1Cl,AC50,[11],5 µM (active)
same,outcome,[5],inactive
same,outcome,[6],inactive
Nn1cnnc1,outcome,[4],inactive
same,outcome,[5],inactive
same,outcome,[6],inactive
same,outcome,[10],inactive
Cc1ccccc1[N+](=O)[O-],outcome,[5],inactive
same,outcome,[6],inactive
CCC(=O)O[C@H]1CC[C@H]2[C@@H]3CCC4=CC(=O)CC[C@]4(C)[C@H]3CC[C@]12C,AC50,[11],0.801 µM (active)
same,outcome,[11],inactive
same,AC50,[4],14 µM (active)
same,outcome,[4],inactive
same,AC50,[5],11.6 µM (active)
same,outcome,[5],inactive
same,outcome,[6],inactive
same,outcome,[10],inactive
same,AC50,[9],29.9 nM (active) [middle of 6 runs]
CN(C)c1nc(=O)n(C2CCCCC2)c(=O)n1C,outcome,[5],inactive
same,outcome,[6],inactive
Cc1cccc([N+](=O)[O-])c1,outcome,[4],inactive
same,outcome,[5],inactive
same,outcome,[6],inactive
Clc1ccc(C(c2ccccc2Cl)C(Cl)(Cl)Cl)cc1 (stereo not drawn),outcome,[4],inactive
CCOCCOC(C)=O,outcome,[4],inactive
same,outcome,[5],inactive
same,outcome,[6],inactive
Nc1ccc(-c2ccc(N)cc2)cc1,AC50,[11],19.9 µM (active)
same,outcome,[4],inactive
same,outcome,[5],inactive
same,outcome,[6],inactive
same,outcome,[10],inactive
CCCCCCCCOC(=O)c1ccccc1C(=O)OCCCCCCCC,outcome,[5],inactive
same,outcome,[6],inactive
same,outcome,[10],inactive
same,outcome,[8],inactive
same,outcome,[9],inactive
ClC1=C(Cl)[C@]2(Cl)[C@@H]3[C@H]4C[C@H]([C@@H]5O[C@H]45)[C@@H]3[C@@]1(Cl)C2(Cl)Cl,outcome,[4],inactive
same,outcome,[5],inactive
same,outcome,[6],inactive
Oc1ccc(Cl)cc1Cl,outcome,[4],inactive
same,outcome,[5],inactive
same,outcome,[6],inactive
same,AC50,[10],66.5 µM (active)
ClC(Cl)=C(c1ccc(Cl)cc1)c1ccc(Cl)cc1,AC50,[11],16.8 µM (active)
same,outcome,[4],inactive
same,AC50,[5],84.3 µM (active) and 78.6 µM (active)
same,outcome,[5],inactive
same,AC50,[6],80.1 µM (active) and 56.9 µM (active) and 63.7 µM (active)
O=S(=O)(O)C(F)(F)C(F)(F)C(F)(F)C(F)(F)F,outcome,[5],inactive
Clc1ccc(C(Cl)(Cl)Cl)cc1,outcome,[5],inactive
same,outcome,[12],inactive
same,outcome,[6],inactive
Sc1ccccc1,outcome,[5],inactive
same,outcome,[6],inactive
Cc1ccccc1O,outcome,[5],inactive
same,outcome,[6],inactive
same,outcome,[10],inactive
O=C(N[C@H]1CN2CCC1CC2)c1cc2ccoc2cn1,outcome,[5],inactive
same,outcome,[6],inactive
same,outcome,[10],inactive
same,outcome,[8],inactive
same,outcome,[9],inactive
C=CC(=O)NCNC(=O)C=C,outcome,[4],inactive
same,outcome,[5],inactive
same,outcome,[6],inactive
same,outcome,[10],inactive
same,outcome,[8],inactive
same,outcome,[9],inactive
C1CC2OC2CC1C1CO1 (stereo not drawn),outcome,[5],inactive
same,outcome,[6],inactive
same,outcome,[10],inactive
N#Cc1ccc(N(CC(N)=O)CC(F)(F)F)cc1C(F)(F)F,AC50,[11],0.0178 µM (active)
same,outcome,[5],inactive
same,outcome,[6],inactive
same,outcome,[10],inactive
O=C(O)C(F)(F)C(F)(F)C(F)(F)C(F)(F)C(F)(F)F,outcome,[11],inactive
same,outcome,[5],inactive
same,outcome,[6],inactive
same,outcome,[10],inactive
CC(c1ccc(O)cc1)(c1ccc(O)cc1)c1ccc(O)cc1,AC50,[11],25 µM (active)
same,outcome,[3],inactive
same,AC50,[4],1.06 µM (active)
same,AC50,[5],11.9 µM (active)
same,AC50,[6],11.9 µM (active)
ClC1=C(Cl)[C@]2(Cl)[C@@H]3[C@@H]4C[C@@H]([C@H]5O[C@@H]45)[C@@H]3[C@@]1(Cl)C2(Cl)Cl,outcome,[4],inactive
same,outcome,[5],inactive
same,outcome,[6],inactive
CCCCCCOC(=O)c1ccccc1C(=O)OCCCCCC,outcome,[5],inactive
same,outcome,[6],inactive
Clc1ccc(Cl)cc1,outcome,[5],inactive
same,outcome,[6],inactive
same,outcome,[10],inactive
